Laboratory results published in PubChem BioAssay (NCI).
The panel holds about 83,000 compounds, 20% with a hit somewhere; the sample as a whole holds those more often.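 Each cell line was grown in a 96-well plate and treated with one concentration of compound for 48 hours. Values below 10 were considered active.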 Active and inactive are the calls of the source.

The compounds below were run on HCT-15 colon (assay: NCI-60 one-dose screen, 48 h (100 = growth as untreated, 0 = no growth, -100 = all killed)). Details: 10 µM unless noted.
Experimental: Growth inhibition of the HCT-15 human tumor cell line is measured as a screen for anti-cancer activity. Cells are grown in 96 well plates and exposed to the test compound for 48 hours. Compounds are tested at a single concentration, which is 10^-5 M for most compounds. The reported endpoint is percent growth (GI% or GIPRCNT), where numbers from 0 - 100% represent growth inhibition, and numbers from -100% - 0 represent cell death. For example, a value of 40 represents 60% growth inhibition. A value of 0 means no net growth occurred over the course of the experiment. A value of -40 indicates 40% of cells at the beginning of the experiment died by the end of the experiment. A value of -100 means all cells are dead at the end of the experiment.
NCI-60 Human Tumor Cell Lines Screen was performed using the standard one-dose NCI protocol, which is described in more detail at https://dtp.cancer.gov/discovery_development/nci-60/default.htm.
Compounds with GIPRCNT values below 10 were considered active. Activity score was based on GIPRCNT using the following formula: […]
Score is 0 for GIPRCNT values of 100 or above, 50 for GIPRCNT values of 0, and 100 for GIPRCNT values of -100.
For `CN[C@@H]1C(OC2[C@H](O[C@H]3[C@H](O)[C@@H](O)[C@H](N=C(N)N)[C@@H](O)[C@@H]3N=C(N)N)OC(C)[C@]2(O)CO)OC(CO)C(O)C1O` (stereo not given in full), the growth was 112% (inactive).
In the case of `CC(C)N(Cc1ccccc1)c1c(Cl)ssc1=O`, the growth is reported as 108% (inactive).
For `COc1cc(/C=C2\SC(N3CCCCC3)=NC2=O)ccc1OCCCCCCOc1ccc(/C=C2\SC(N3CCCCC3)=NC2=O)cc1OC`, the growth was 25.5% (inactive).
`CC(C)N(Cc1ccccc1)c1c(S)ssc1=S` was tested, and the growth was 10.4% (inactive).
In the case of `O=C1/C(=C/c2ccc(F)cc2)Cc2ccccc21`, the growth is reported as 94.6% (inactive).
In the case of `O=C(NCCNC(=O)Oc1cccc2ccccc12)Oc1cccc2ccccc12`, the growth is reported as 99.6% (inactive).
In the case of `CC[N+](CCCCCCCCCC[N+](CC)(c1ccccn1)c1ccccn1)(c1ccccn1)c1ccccn1`, the growth is reported as 58.6% (inactive).
For `c1ccc(-c2n(Cc3ccc4ccccc4c3)cc[n+]2Cc2ccc3ccccc3c2)cc1`, the growth was 15.2% (inactive).
For `COc1ccc(CNC(=O)c2c(C)n([O-])c3ccc(OC)cc3[n+]2=O)cc1`, the growth was 103% (inactive).
With `CCCCc1n(Cc2ccc3ccccc3c2)cc[n+]1Cc1ccc2ccccc2c1` the growth was 49.5% (inactive).
In the case of `COc1ccc2ncccc2c1Cc1c(OC)ccc2ncccc12`, the growth is reported as 57.8% (inactive).
`Nc1ccc2c(c1)C(=O)c1cc(Cl)c(Cl)cc1-2` was tested, and the growth was 103% (inactive).
With `Cc1sc2nc3c4ccccc4c(NCCCN(C)C)nn3c(=O)c2c1C` the growth was 17.1% (inactive).
In the case of `O=C(CSc1nnc(-c2cc(-c3ccccc3)nc3ccccc23)o1)c1ccc(Br)cc1`, the growth is reported as 109% (inactive).
For `Nc1nc(Nc2ccccc2SSc2ccccc2Nc2nc(N)nc(-c3cccc(Cl)c3)n2)nc(-c2cccc(Cl)c2)n1`, the growth was 69.8% (inactive).
In the case of `Cc1csc(C#Cc2cncc(O)c2)n1`, the growth is reported as 112% (inactive).
In the case of `CC1CN(CC(O)c2ccc(Br)cc2)CCO1` (stereo not given), the growth is reported as 107% (inactive).
With `CCCCN1c2nc3ccccc3cc2Sc2cc3ccccc3nc21` the growth was 94.9% (inactive).
With `C[C@]12CCC(=O)C=C1CC[C@H]1[C@@H]3C[C@@H](O)[C@](O)(C(=O)CO)[C@@]3(C)C[C@H](O)[C@@]12F` the growth was 102% (inactive).
In the case of `Cc1cc(Cl)ccc1Nc1nc(C(F)(F)F)ccc1C(=O)N/N=C/c1ccc(Cl)cc1`, the growth is reported as 5.02% (active).
For `CC[C@@H](C)/C=C(C)/C=C/C(=O)c1c(O)c(-c2ccc(O)cc2)cn(OC2CC(=O)CCC(C)OC(=O)CC2O)c1=O` (stereo not given in full), the growth was 26.8% (inactive).
`COCCOCCOCCOCCOc1ccc2c(c1)C(=O)c1nc3ncccc3c(=O)n1-2` was tested, and the growth was -95.6% (active).
`CC(NC(N)=S)c1ccccc1` (stereo not given) was tested, and the growth was 104% (inactive).
With `CSc1nc(-c2ccc(O)cc2O)c2c(=O)[nH]c(Nc3ccc(S(=O)(=O)Nc4nc(C)cc(C)n4)cc3)nc2n1` the growth was 104% (inactive).
With `COc1cc(-c2nnc(-c3nc(-c4cc(OC)c(OC)c(OC)c4)n4ccccc34)o2)ccc1N` the growth was 64.5% (inactive).
In the case of `CC[n+]1c(/C=C/c2ccc(N3CCCC3)cc2)cccc1/C=C/c1ccc(N2CCCC2)cc1`, the growth is reported as -85.7% (active).
For `c1ccc(COc2ccc(Nc3ncnc4c3cnn4-c3ccccc3)cc2)cc1`, the growth was 72.4% (inactive).
For `ICCC(c1ccccc1)(c1ccccc1)c1ccccc1`, the growth was 27.7% (inactive).
With `O=C(Nc1ccc2c(c1)C(=O)c1ccccc1-2)c1ccccc1` the growth was 67.2% (inactive).
`COc1ccc2c(c1)C(=Nc1cc(OC)c(OC)c(OC)c1)C(=O)N2` was tested, and the growth was 100% (inactive).
For `N#CC(C#N)C(C#N)C#N`, the growth was 103% (inactive).
`CN(C)CCCN=c1cc2c(=O)n(CCCN(C)C)c(=O)c3c(NCCCN(C)C)cc4c(O)n(CCCN(C)C)c(=O)c1c4c3-2` was tested, and the growth was 13.7% (inactive).
For `O=c1[nH]cc(Nc2cc(Cl)c3nonc3c2[N+](=O)[O-])c(=O)[nH]1`, the growth was 103% (inactive).
In the case of `O=c1[nH]c(SCc2ccccc2)nc2nc(Nc3ccc(NC(=S)Nc4ccccc4)cc3)nc(-c3ccc(O)cc3O)c12`, the growth is reported as 108% (inactive).
For `Cc1[nH]c(=O)[nH]c(=O)c1CCSSCCc1c(C)[nH]c(=O)[nH]c1=O`, the growth was 113% (inactive).
For `CCCCCCCSc1ncnc2[nH]ncc12`, the growth was 60.8% (inactive).
`COc1cnc2c(c1)C(=O)c1c-2n(CCCN2CCCC2)c(=O)c2cc(F)ccc12` was tested, and the growth was -18.9% (active).
For `C[C@H](C(=O)N[C@@H](Cc1ccc(-c2ccccc2)cc1)C(=O)NC1CC(C)(C)NC(C)(C)C1)c1ccc(-c2ccccc2)c(F)c1`, the growth was -75% (active).
`CCOC(=O)Nc1cc(-c2ccc(C)c(NS(C)(=O)=O)c2)nn2c(C)nnc12` was tested, and the growth was 9.95% (active).
`NS(=O)(=O)c1cc2c(cc1Cl)NC=NS2(=O)=O` was tested, and the growth was 102% (inactive).
